In PubChem BioAssay (Tox21):
Several values for one entry are separate records, joined by “and”; a condition that tells them apart may be missing. Equal entries are not always repeated. Inconclusive results are not listed. Some compounds were tested as several samples or in several runs, with calls that do not always agree. Activity calls are given as the source filed them. Unless noted, calls come from the whole dose curve; as a rule, active = well fitted curve in the direction sought with a large enough effect in the repeat runs; inconclusive = weak or mixed curves; inactive = no such curve, though single readings can be large; an effect the other way counts as inactive or inconclusive.

Experiments:
[1] = qHTS assay to identify small molecule antagonists of the estrogen related receptor (ERR) signaling pathway from Tox21 library - cell viability counter screen (AID 1224834); note: nearly all actives have a fitted effect of over 30% in size; note: potency is the fitted concentration of half-maximal effect
How it was run: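 Counter screen run in ERR cells (2,000 cells/well): cells pre-incubated 6 h, then treated with compounds for 17.5 h at 37 C. Fluorescence was read 30 min after CellTiter-Fluor addition.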

[2] = molecular target: Luciferin 4-monooxygenase (Photinus pyralis) (UniProt P08659); experiment: qHTS assay to identify small molecule inhibitors of firefly luciferase (AID 1224835); note: nearly all actives have a fitted effect of over 25% in size; note: potency is the fitted concentration of half-maximal effect
How it was run: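 Biochemical qHTS: compounds run as interplate titrations against purified firefly enzyme, with D-luciferin and ATP each at its KM concentration. Light output recorded by CCD imaging.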

[3] = qHTS assay to identify small molecule agonists of the constitutive androstane receptor (CAR) signaling pathway - cell viability counter screen (AID 1224836); note: nearly all actives have a fitted effect of over 45% in size; note: potency is the fitted concentration of half-maximal effect
How it was run: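 23 h treatment, 37 C, 5% CO2. Cell line: HepG2 stably expressing hCAR with a CYP2B6-2.2kb construct. Co-treatment: PK11195, 0.75 uM final. Read-out: CellTiter-Fluor fluorescence intensity.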

[4] = qHTS assay to identify small molecule antagonists of the constitutive androstane receptor (CAR) signaling pathway - cell viability counter screen (AID 1224837); note: nearly all actives have a fitted effect of over 45% in size; note: potency is the fitted concentration of half-maximal effect
How it was run: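 CITCO at 50 nM final was added alongside compounds (15 concentrations) to double-stable hCAR/CYP2B6-2.2kb HepG2 cells. Following 23 hr at 37 C, cell viability was quantified by CellTiter-Fluor fluorescence intensity.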

[5] = qHTS assay to identify small molecule antagonists of the estrogen related receptor signaling pathway with the pleiotropic PPARgamma coactivator (PGC) from Tox21 10K library - cell viability counter screen (AID 1224840; active = well fitted cell-killing curve with a large enough effect in the repeat runs, not every such curve was filed as active; note: nearly all actives have a fitted effect of over 40% in size; note: potency is the fitted concentration of half-maximal effect)
How it was run: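 Readout: fluorescence intensity from CellTiter-Fluor after 30 min at 37 C/5% CO2. Preceded by 17.5 h treatment of PGC/ERR cells with DMSO-dissolved compounds, added 6 h post-seeding.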

[6] = qHTS assay to identify small molecule antagonists of the estrogen related receptor signaling pathway with the pleiotropic PPARgamma coactivator (PGC) from Tox21 10K library (AID 1224841; call rule not given here; note: actives are mostly falling curves and most rising ones were filed inactive; nearly all actives have a fitted effect of over 50% in size; note: potency is the fitted concentration of half-maximal effect)
How it was run: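 One-Glo luminescence, measured after half an hour at room temperature, quantified reporter output of PGC/ERR cells. These had been plated at 2,000 per well, incubated 6 h, dosed with compounds in DMSO, then kept 18 h at 37 C.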

[7] = qHTS assay to identify small molecule agonists of the estrogen related receptor signaling pathway with the pleiotropic PPARgamma coactivator (PGC) from Tox21 10K library (AID 1224842); note: nearly all actives have a fitted effect of over 15% in size
How it was run: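 PGC/ERR reporter cell line, 2,000 cells per well, incubated 6 h at 37 C before 23 nL compound in DMSO was added. After 18 h at 37 C, One-Glo luminescence read following 30 min at room temperature.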

[8] = molecular target: Thyrotropin receptor (Homo sapiens) (UniProt P16473); experiment: qHTS assay to identify small molecule agonists of the thyroid stimulating hormone receptor (TSHR) signaling pathway (AID 1224843; calls by dose curve; note: nearly all actives have a fitted effect of over 45% in size; note: potency is the fitted concentration of half-maximal effect)
How it was run: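 HEK293/TSHR, 800 cells/well; cpd 30 min RT; add cAMP-d2 + anti-cAMP-cryptate, 1 h RT; fluorescence read on plate reader. 15-pt titration, n=3.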

[9] = qHTS assay to identify small molecule agonists of the hypoxia (HIF-1) signaling pathway - cell viability counter screen (AID 1224844; calls by dose curve; note: nearly all actives have a fitted effect of over 50% in size)
How it was run: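 In this counter screen, HRE-bla ME-180 cell viability after 17 hrs of compound exposure at 37C was read by CellTiter-Glo luminescence, multiplexed with the beta-lactamase reporter measurement.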

[10] = qHTS assay to identify small molecule agonists of H2AX (AID 1224845; active = well fitted activation curve with a large enough effect in the signal ratio in the repeat runs, not every such curve was filed as active; the % refers to the signal ratio)
How it was run: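 Wild-type CHO-K1 cells, plated overnight, exposed 3hr at 37C to 15 concentrations (0.76% DMSO final). Lysed, then HTRF anti-pH2AX (S139) cryptate and anti-H2AX-d2 antibodies, 24 hr room temperature; 665/620 nm emission read.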

[11] = qHTS assay to identify small molecule agonists of the hypoxia (HIF-1) signaling pathway (AID 1224846; active = well fitted activation curve with a large enough effect in the signal ratio in the repeat runs, not every such curve was filed as active; the % refers to the signal ratio)
How it was run: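 ME-180 HRE-bla reporter cells; compounds in DMSO, 17 h at 37C; read-out beta-lactamase via CCF4-AM FRET.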

[12] = qHTS assay to identify small molecule antagonists of the estrogen related receptor (ERR) signaling pathway from Tox21 library (AID 1224848); note: nearly all actives have a fitted effect of over 50% in size; note: potency is the fitted concentration of half-maximal effect
How it was run: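 Compounds dissolved in DMSO are pin-transferred onto ERR reporter cells (2,000 per well) that have settled for 6 h at 37 C. Plates then incubate 18 h at 37 C before ONE-Glo luciferase reagent and a luminescence read 30 min later.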

[13] = qHTS RealTime-Glo MT Cell Viability Assay in HEK293 cells - 32 hour (AID 1224868); note: nearly all actives have a fitted effect of over 50% in size; note: potency is the fitted concentration of half-maximal effect
How it was run: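 HEK293 cells seeded with NanoLuc/prosubstrate reagent, rested 5 h at 37 C, then dosed and kept at 37 C up to 40 h. Nonlytic real-time luminescence from viable cells read at 0, 8, 16, 24, 32 and 40 h.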

[14] = A CellTox Green Cytotoxicity Assay to monitor cytotoxicity in HEK293 cells - 0 hour (AID 1224869); note: nearly all actives have a fitted effect of over 50% in size
How it was run: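 Real-time, in one plate: 600 HEK293 cells/well with dead-cell DNA dye, pinned compound after 5 h, 37 C incubation over 40 h; viable cells give no appreciable fluorescence.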

[15] = qHTS RealTime-Glo MT Cell Viability Assay in HepG2 cells - 24 hour (AID 1224867); note: nearly all actives have a fitted effect of over 50% in size
How it was run: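 HepG2 cells (600/well) were dispensed with RealTime-Glo reagents, incubated 5 h at 37 °C, then treated with compounds in DMSO for up to 40 h. Nonlytic NanoLuc luminescence reflecting viable cells was read at each stated time point.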

[16] = molecular target: Nuclear receptor subfamily 1 group I member 3 (Homo sapiens) (UniProt Q14994); experiment: qHTS assay to identify small molecule agonists of the constitutive androstane receptor (CAR) signaling pathway (AID 1224839); note: nearly all actives have a fitted effect of over 15% in size; note: potency is the fitted concentration of half-maximal effect;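 for activation: HepG2 cells stably carrying human CAR and a CYP2B6 luciferase reporter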
How it was run: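 Compounds tested at 15 concentrations on HepG2 cells stably harbouring hCAR and CYP2B6-2.2kb reporter constructs, co-treated with PK11195 (0.75 uM final), 24 h at 37 C; luminescent reporter signal quantified.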

[17] = qHTS assay to identify small molecule agonists of H2AX - cell viability counter screen (AID 1224847; calls by dose curve; note: nearly all actives have a fitted effect of over 30% in size; note: potency is the fitted concentration of half-maximal effect)
How it was run: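 Compounds tested at 15 concentrations were incubated 3 hr at 37C with wild-type CHO-K1 cells; cellular ATP-based luminescence (CellTiter-Glo) indicated viability.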

[18] = qHTS assay to identify small molecule agonists of the estrogen related receptor (ERR) signaling pathway from Tox21 library (AID 1224849; calls by dose curve; note: nearly all actives have a fitted effect of over 15% in size); conditions: ERR reporter cell line, ONE-Glo luciferase, 18 h; at 92.4 µM (top of the series)
How it was run: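 Luciferase activity in ERR pathway reporter cells served as the agonist readout; exposure lasted 18 h at 37 C, with ONE-Glo detection after 30 min at room temperature.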
% is set by controls: 0 for no effect and ±100 for the full control effect.

Chain of Luciferin 4-monooxygenase (Photinus pyralis) (P08659 whole entry, looked up): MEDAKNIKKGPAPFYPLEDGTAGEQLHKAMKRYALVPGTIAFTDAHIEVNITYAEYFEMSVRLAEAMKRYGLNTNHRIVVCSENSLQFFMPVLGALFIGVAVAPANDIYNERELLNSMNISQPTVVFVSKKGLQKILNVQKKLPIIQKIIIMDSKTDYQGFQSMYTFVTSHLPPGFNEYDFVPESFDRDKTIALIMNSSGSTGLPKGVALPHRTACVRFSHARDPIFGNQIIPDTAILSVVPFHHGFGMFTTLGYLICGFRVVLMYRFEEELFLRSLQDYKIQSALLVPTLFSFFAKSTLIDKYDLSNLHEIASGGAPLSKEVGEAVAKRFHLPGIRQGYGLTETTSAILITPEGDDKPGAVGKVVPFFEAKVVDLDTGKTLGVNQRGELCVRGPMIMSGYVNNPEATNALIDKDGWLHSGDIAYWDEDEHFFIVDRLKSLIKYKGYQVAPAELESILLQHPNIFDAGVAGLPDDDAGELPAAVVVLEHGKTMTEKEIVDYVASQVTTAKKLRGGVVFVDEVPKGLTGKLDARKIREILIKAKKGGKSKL
Chain of Nuclear receptor subfamily 1 group I member 3 (Homo sapiens) (Q14994 whole entry, looked up): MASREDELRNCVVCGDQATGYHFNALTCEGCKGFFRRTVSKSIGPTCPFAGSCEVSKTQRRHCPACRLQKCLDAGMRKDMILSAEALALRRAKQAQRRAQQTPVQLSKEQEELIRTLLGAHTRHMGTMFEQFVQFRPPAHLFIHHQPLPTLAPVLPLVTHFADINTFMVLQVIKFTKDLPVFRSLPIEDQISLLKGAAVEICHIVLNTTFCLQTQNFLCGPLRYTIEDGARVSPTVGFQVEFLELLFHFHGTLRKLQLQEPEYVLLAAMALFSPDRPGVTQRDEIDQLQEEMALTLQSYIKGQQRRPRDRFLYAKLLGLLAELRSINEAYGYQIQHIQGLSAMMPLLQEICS
Chain of Thyrotropin receptor (Homo sapiens) (P16473 whole entry, looked up): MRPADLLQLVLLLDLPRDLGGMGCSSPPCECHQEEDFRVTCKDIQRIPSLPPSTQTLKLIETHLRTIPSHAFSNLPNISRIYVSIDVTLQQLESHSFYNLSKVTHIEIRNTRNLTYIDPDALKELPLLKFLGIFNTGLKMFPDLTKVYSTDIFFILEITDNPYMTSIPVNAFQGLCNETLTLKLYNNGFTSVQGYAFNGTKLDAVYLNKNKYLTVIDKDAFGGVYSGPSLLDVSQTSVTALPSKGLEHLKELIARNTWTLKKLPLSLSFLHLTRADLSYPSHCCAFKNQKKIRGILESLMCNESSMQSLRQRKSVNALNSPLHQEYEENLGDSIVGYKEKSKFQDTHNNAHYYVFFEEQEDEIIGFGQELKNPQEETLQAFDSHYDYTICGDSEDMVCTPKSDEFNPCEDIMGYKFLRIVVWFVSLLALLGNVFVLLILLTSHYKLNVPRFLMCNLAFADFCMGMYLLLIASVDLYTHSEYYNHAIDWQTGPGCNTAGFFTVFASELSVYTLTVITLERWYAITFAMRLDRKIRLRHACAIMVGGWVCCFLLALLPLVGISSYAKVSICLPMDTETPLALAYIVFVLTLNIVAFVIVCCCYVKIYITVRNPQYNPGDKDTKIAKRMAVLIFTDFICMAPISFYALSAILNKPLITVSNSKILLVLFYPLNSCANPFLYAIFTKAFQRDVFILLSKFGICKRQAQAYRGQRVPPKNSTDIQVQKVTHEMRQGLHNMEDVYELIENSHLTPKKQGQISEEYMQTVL

Cc1ccc(OP(=O)(Oc2ccc(C)cc2)Oc2ccc(C)cc2)cc1
inactive: Potency [1] | Potency [2] | Potency [3] | Potency [4] | Potency [5] | Potency [6] | Potency [7] | Potency [9] | Potency [10] | outcome [11] | Potency [12] | Potency [13] | Potency [14]
active: Potency [8] 12.2 µM and 30.6 µM

C1=Cc2cccc3cccc1c23
190 nM (active) and inactive: Potency [6]
inactive: Potency [1] | Potency [2] | Potency [3] | Potency [4] | Potency [5] | Potency [7] | Potency [8] | Potency [9] | Potency [10] | outcome [11] | Potency [15] | Potency [13] | Potency [14]

CC(O)CCO (stereo not given)
inactive: Potency [1] | Potency [2] | Potency [3] | Potency [4] | Potency [16] | Potency [5] | Potency [8] | Potency [9] | Potency [10] | outcome [11] | Potency [17] | Potency [15] | Potency [13]

c1ccc(NNc2ccccc2)cc1
inactive: Potency [1] | Potency [3] | Potency [4] | Potency [5] | Potency [6] | Potency [7] | Potency [8] | Potency [9] | Potency [10] | outcome [11] | Potency [17] | Potency [15] | Potency [13] | Potency [14]
active: Potency [2] 25.4 µM and 17.8 µM

COP(=O)(OC)OC
inactive: Potency [1] | Potency [2] | Potency [3] | Potency [4] | Potency [16] | Potency [5] | Potency [6] | Potency [7] | Potency [8] | Potency [9] | Potency [10] | outcome [11] | activity change, positive = activation [18] -30.8% and 3.29% | Potency [15] | Potency [13] | Potency [14]

CCCCCCCCC(=O)NCc1ccc(O)c(OC)c1
inactive: Potency [1] | Potency [2] | Potency [3] | Potency [4] | Potency [16] | Potency [5] | Potency [8] | Potency [9] | Potency [10] | Potency [13]

CCC(C)(C)c1ccc(O)cc1
inactive: Potency [1] | Potency [3] | Potency [4] | Potency [5] | Potency [6] | Potency [7] | Potency [8] | Potency [9] | Potency [10] | outcome [11] | Potency [15] | Potency [13] | Potency [14]
active: Potency [2] 40.4 µM and 63.3 µM | Potency [17] 80 µM

C[C@]12CCC(=O)C(O)=C1CC[C@@H]1[C@@H]2CC[C@]2(C)C(=O)CC[C@@H]12
inactive: Potency [1] | Potency [2] | Potency [3] | Potency [4] | Potency [16] | Potency [5] | Potency [6] | Potency [7] | Potency [9] | Potency [10] | outcome [11] | Potency [13] | Potency [14]
54.5 µM (active) and inactive: Potency [12]

O=[N+]([O-])c1ccc(O)c([N+](=O)[O-])c1
active: Potency [1] 27.4 µM and 27.3 µM | Potency [3] 30.8 µM | Potency [4] 30.8 µM | Potency [5] 30.8 µM and 27.3 µM | Potency [6] 30.8 µM and 21.7 µM
inactive: Potency [2] | Potency [16] | Potency [7] | Potency [8] | Potency [9] | Potency [10] | outcome [11] | activity change, positive = activation [18] -36.7% and -43.4% | Potency [15] | Potency [13]

C=CC(=O)OCCO
inactive: Potency [1] | Potency [2] | Potency [3] | Potency [4] | Potency [16] | Potency [5] | Potency [8] | Potency [9] | outcome [11] | Potency [17] | Potency [15] | Potency [13]

CC(C)Oc1cc(-n2nc(C(C)(C)C)oc2=O)c(Cl)cc1Cl
active: Potency [16] 60.3 µM and 61.1 µM | Potency [13] 34.7 µM
inactive: Potency [1] | Potency [2] | Potency [3] | Potency [4] | Potency [5] | Potency [8] | Potency [9] | Potency [10] | outcome [11] | Potency [15] | Potency [14]

CCC(C)(c1ccc(O)cc1)c1ccc(O)cc1
inactive: Potency [2] | Potency [3] | Potency [4] | Potency [5] | Potency [7] | Potency [8] | Potency [9] | outcome [11] | Potency [15] | Potency [14]
active: Potency [1] 68.5 µM | Potency [16] 4.85 µM and 3.06 µM | Potency [6] 48.5 µM | Potency [12] 54.5 µM

COP(=S)(OC)Oc1cc(Cl)c(Cl)cc1Cl
active: Potency [16] 54.1 µM
inactive: Potency [1] | Potency [2] | Potency [3] | Potency [4] | Potency [5] | Potency [8] | Potency [9] | Potency [10] | outcome [11] | Potency [15] | Potency [13]

CCN(CC)C(=O)SCc1ccc(Cl)cc1
inactive: Potency [1] | Potency [3] | Potency [4] | Potency [5] | Potency [6] | Potency [7] | Potency [9] | Potency [10] | outcome [11] | Potency [17] | Potency [13]
active: Potency [2] 35.6 µM

O=Cc1ccco1
inactive: Potency [1] | Potency [2] | Potency [3] | Potency [4] | Potency [5] | Potency [6] | Potency [7] | Potency [8] | Potency [9] | Potency [10] | outcome [11] | Potency [17] | Potency [13]

CCN(CC)N=O
inactive: Potency [1] | Potency [2] | Potency [3] | Potency [4] | Potency [5] | Potency [6] | Potency [7] | Potency [8] | Potency [9] | Potency [10] | outcome [11] | Potency [17] | Potency [15] | Potency [13] | Potency [14]

O=P(O)(O)CCCl
inactive: Potency [1] | Potency [2] | Potency [3] | Potency [4] | Potency [16] | Potency [5] | Potency [8] | Potency [9] | Potency [10] | outcome [11] | Potency [17] | Potency [15] | Potency [13]
